Laboratory results from PubChem BioAssay (Tox21).
Inconclusive results are not listed. The source made the active and inactive calls. Unless noted, calls follow the shape of the full dose curve.

Assays:
[1] = Nuclear factor erythroid 2-related factor 2/antioxidant responsive element (Nrf2/ARE) small molecule agonists: qHTS cell viability counter screen in human keratinocytes (AID 1919968; active = well fitted curve in the direction sought with a large enough effect in the repeat runs; an effect the other way counts as inactive or inconclusive; also: nearly all actives have a fitted effect of over 55% in size; also: potency is read from the fitted curve at half-maximal effect)
In short: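 After a 5 h attachment period, ARE-reporter keratinocytes were dosed with compounds in DMSO and then cultured 23 h at 37 C. Cell viability came from CellTiter-Fluor signal read after a further 1 h.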

[2] = Nuclear factor erythroid 2-related factor 2/antioxidant responsive element (Nrf2/ARE) small molecule agonists: luciferase reporter gene qHTS assay in human keratinocytes (AID 1919969); also: nearly all actives have a fitted effect of over 35% in size; also: potency is read from the fitted curve at half-maximal effect
[3] = biological target: Gonadotropin-releasing hormone receptor (Homo sapiens) (UniProt P30968); assay: Human gonadotropin-releasing hormone receptor (GnRHR) small molecule agonists, calcium flux assay in GnRHR-HEK293 cells (AID 1920063); also: nearly all actives have a fitted effect of over 35% in size; also: potency is read from the fitted curve at half-maximal effect
Sequence of Gonadotropin-releasing hormone receptor (Homo sapiens) (P30968 whole entry, looked up): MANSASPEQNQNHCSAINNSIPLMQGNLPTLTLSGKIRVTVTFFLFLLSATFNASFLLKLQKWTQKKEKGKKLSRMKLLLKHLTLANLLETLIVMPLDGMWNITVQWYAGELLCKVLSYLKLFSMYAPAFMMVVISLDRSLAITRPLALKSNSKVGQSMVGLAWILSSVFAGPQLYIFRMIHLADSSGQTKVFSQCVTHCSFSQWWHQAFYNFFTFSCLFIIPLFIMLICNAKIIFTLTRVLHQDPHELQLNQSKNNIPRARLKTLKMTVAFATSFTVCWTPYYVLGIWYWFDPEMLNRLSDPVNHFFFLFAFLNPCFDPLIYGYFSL
In short: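 We seeded human GnRHR-expressing HEK293 cells for 18 hours, loaded them with calcium dye for an hour at 37 C, added test compounds, and recorded fluorescence intensity kinetically for three minutes.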

[4] = biological target: KiSS-1 receptor (Homo sapiens) (UniProt Q969F8); assay: Human kisspeptin (KISS1R) small molecule agonists, calcium flux assay in KISS1R-HEK293 cells (AID 1920064; active = well fitted curve in the direction sought with a large enough effect in the repeat runs; an effect the other way counts as inactive or inconclusive)
Sequence of KiSS-1 receptor (Homo sapiens) (Q969F8 whole entry, looked up): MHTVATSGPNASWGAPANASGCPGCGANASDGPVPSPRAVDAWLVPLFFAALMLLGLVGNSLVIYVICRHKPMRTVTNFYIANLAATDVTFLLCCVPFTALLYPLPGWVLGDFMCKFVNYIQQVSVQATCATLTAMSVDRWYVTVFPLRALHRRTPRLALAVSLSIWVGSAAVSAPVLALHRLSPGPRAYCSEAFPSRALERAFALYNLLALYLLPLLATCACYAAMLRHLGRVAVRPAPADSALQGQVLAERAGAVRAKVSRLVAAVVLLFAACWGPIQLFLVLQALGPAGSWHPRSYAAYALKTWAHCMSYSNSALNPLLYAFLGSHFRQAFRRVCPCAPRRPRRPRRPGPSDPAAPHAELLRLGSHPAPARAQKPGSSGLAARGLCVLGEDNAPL
In short: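 Kinetic calcium assay, 1 s sampling over 3 min at Ex/Em 480/540, in HEK293 cells engineered with human KISS1R; compounds delivered in DMSO after 1 h dye loading.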

[5] = G protein-coupled receptor (GPCR) small molecule agonists, calcium flux assay: HEK293 wild type cell line counter screen (AID 1920065)
In short: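 Calcium-sensitive dye, loaded 1 h at 37 C into cells cultured 18 h, reports compound-evoked calcium release as fluorescence (Ex/Em 480/540), measured over 3 min. Agonist mode; 15-point titrations, triplicate.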

[6] = p53 small molecule agonists, cell-based qHTS assay with human liver microsomes (AID 1963577)
In short: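 p53RE-bla cells, 4,000/well, compound added after 5 h, with human liver microsomes 0.5 mg/mL and NADPH 0.5 mg/mL final; 16 h at 37 C, then LiveBLAzer 2 h RT, fluorescence.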

[7] = p53 small molecule agonists, cell-based qHTS assay with rat liver microsomes (AID 1963578)
In short: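 p53RE-bla cells, 4,000/well, pre-incubated 5 h, then given compounds plus rat liver microsomes (0.5 mg/mL final) and NADPH (0.5 mg/mL final). Incubation 16 h at 37 C; beta-lactamase reporter read by LiveBLAzer fluorescence after 2 h at room temperature.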

[8] = biological target: 5-hydroxytryptamine receptor 2A (Homo sapiens) (UniProt P28223); assay: 5-hydroxytryptamine receptor 2A (HTR2A) small molecule antagonists, cell-based qHTS assay (AID 1963586); also: nearly all actives have a fitted effect of over 45% in size; also: potency is read from the fitted curve at half-maximal effect
Sequence of 5-hydroxytryptamine receptor 2A (Homo sapiens) (P28223 whole entry, looked up): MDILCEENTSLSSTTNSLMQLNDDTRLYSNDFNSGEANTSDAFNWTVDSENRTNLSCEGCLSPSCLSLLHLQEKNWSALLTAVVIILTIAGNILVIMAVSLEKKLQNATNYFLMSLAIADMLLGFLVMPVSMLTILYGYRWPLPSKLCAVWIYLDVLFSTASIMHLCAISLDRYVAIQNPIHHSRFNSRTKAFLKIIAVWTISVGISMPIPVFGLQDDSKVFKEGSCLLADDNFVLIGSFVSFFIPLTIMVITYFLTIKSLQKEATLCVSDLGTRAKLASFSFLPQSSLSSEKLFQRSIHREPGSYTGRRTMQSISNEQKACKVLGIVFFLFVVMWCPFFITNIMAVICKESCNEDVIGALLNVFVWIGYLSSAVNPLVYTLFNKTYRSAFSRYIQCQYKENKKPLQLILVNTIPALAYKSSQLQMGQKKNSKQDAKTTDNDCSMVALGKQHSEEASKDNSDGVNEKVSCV
In short: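 Antagonist-mode intracellular calcium assay: DOI (4 nM) added after 5 min compound pre-incubation at room temperature to dye-loaded HTR2A-CHO cells. Fluorescence followed for 3 min, sampled every second.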

[9] = biological target: 5-hydroxytryptamine receptor 2A (Homo sapiens) (UniProt P28223); assay: 5-hydroxytryptamine receptor 2A (HTR2A) small molecule agonists, cell-based qHTS assay (AID 1963587); also: nearly all actives have a fitted effect of over 30% in size
In short: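 CHO cells stably expressing human HTR2A, plated 18 h, loaded with calcium dye 1 h at 37 C. Agonist mode: compounds added and intracellular calcium fluorescence recorded kinetically for 2 min at 1 sec intervals.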

[10] = biological target: Muscarinic acetylcholine receptor M1 (Homo sapiens) (UniProt P11229); assay: Cholinergic receptor muscarinic 1 (CHRM1) small molecule antagonists, cell-based qHTS assay (AID 1963588); also: nearly all actives have a fitted effect of over 40% in size
Sequence of Muscarinic acetylcholine receptor M1 (Homo sapiens) (P11229 whole entry, looked up): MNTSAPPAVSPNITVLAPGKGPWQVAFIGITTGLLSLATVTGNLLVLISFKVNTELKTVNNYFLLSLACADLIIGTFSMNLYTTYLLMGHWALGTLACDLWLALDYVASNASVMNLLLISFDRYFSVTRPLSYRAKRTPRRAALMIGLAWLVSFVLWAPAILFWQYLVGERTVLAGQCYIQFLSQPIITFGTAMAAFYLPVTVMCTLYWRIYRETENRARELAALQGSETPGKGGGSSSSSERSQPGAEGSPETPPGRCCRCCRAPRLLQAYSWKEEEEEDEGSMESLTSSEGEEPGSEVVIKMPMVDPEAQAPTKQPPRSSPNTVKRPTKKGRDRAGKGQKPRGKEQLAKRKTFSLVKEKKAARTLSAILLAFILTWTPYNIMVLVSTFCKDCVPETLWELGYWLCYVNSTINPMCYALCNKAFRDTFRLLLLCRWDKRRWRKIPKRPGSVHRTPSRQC
In short: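 CHRM1-CHO calcium-flux assay, antagonist mode. Cells were seeded 18 h, dye-loaded 1 h at 37 C and given compound for 5 min at RT, then acetylcholine was added at 50nM. FDSS fluorescence was read 3 min; 15 concentrations, three runs.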

[11] = biological target: Muscarinic acetylcholine receptor M1 (Homo sapiens) (UniProt P11229); assay: Cholinergic receptor muscarinic 1 (CHRM1) small molecule agonists, cell-based qHTS assay (AID 1963589); also: nearly all actives have a fitted effect of over 35% in size
In short: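 Measures agonist-induced intracellular calcium rise. Stable human CHRM1 CHO line, 1 h dye load at 37 C, compounds from DMSO, kinetic fluorescence read.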

[12] = biological target: Beta-2 adrenergic receptor (Homo sapiens) (UniProt P07550); assay: Adrenergic beta2 receptor (ADRB2) small molecule antagonists, cell-based qHTS assay (AID 1963592); also: nearly all actives have a fitted effect of over 50% in size; also: potency is read from the fitted curve at half-maximal effect
Sequence of Beta-2 adrenergic receptor (Homo sapiens) (P07550 whole entry, looked up): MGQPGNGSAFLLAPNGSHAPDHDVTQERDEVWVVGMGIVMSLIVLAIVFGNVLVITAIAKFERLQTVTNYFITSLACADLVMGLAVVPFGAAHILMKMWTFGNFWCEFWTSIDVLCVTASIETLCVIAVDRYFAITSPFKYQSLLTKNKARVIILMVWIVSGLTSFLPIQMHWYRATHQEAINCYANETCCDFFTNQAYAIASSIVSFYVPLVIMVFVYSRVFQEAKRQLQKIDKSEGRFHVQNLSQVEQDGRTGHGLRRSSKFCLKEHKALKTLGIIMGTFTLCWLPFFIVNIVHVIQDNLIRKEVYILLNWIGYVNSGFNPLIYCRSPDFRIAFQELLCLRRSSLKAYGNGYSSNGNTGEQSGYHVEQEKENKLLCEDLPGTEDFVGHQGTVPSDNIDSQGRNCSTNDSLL
In short: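 Cells (CHO, stable ADRB2 overexpression) incubated 18-20hr at 37C; compounds added from DMSO; agonist mix (1nM isoproterenol, 100uM IBMX, 25uM Ro-20-1724) added; 0.5hr RT; d2-cAMP and anti-cAMP-cryptate added; 1hr RT; 665/615 nm read.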

[13] = biological target: D(2) dopamine receptor (Homo sapiens) (UniProt P14416); assay: Dopamine D2 receptor (DRD2) small molecule agonists, cell-based qHTS assay (AID 1963594); also: nearly all actives have a fitted effect of over 35% in size; also: potency is read from the fitted curve at half-maximal effect
Sequence of D(2) dopamine receptor (Homo sapiens) (P14416 whole entry, looked up): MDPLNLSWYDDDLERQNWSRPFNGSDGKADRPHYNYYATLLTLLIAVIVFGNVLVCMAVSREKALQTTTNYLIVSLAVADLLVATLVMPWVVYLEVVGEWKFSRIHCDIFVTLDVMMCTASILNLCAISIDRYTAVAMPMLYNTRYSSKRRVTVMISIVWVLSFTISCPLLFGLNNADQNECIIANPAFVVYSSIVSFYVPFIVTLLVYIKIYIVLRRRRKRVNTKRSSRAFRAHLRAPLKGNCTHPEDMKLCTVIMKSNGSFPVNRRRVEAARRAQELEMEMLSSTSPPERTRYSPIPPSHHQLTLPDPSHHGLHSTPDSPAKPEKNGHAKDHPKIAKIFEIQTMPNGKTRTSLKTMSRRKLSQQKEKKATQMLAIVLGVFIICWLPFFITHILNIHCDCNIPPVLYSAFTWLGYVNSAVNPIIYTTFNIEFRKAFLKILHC
In short: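 HEK293 cells stably expressing human DRD2, pre-treated with PDE inhibitor Ro20-1724 (0.1 mM final) and compound 10 min at room temperature, then stimulated with NKH477 (200nM […]) for 30 min. cAMP read by HTRF (665/620 nm).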

[14] = biological target: D(2) dopamine receptor (Homo sapiens) (UniProt P14416); assay: Dopamine D2 receptor (DRD2) small molecule antagonists, cell-based qHTS assay (AID 1963595; active = well fitted inhibition curve with a large enough effect in the signal ratio in the repeat runs, with a control signal flat; the % refers to the signal ratio)
In short: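 Human DRD2 antagonist qHTS measuring cAMP by HTRF. The cells are exposed to compound for 10 min, then to NKH477 (200 nM) and quinpirole (12 nM) for 30 min at RT, with Ro20-1724 (0.1 mM) present throughout.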

[15] = p53 small molecule agonists, cell-based qHTS assay with rat liver microsomes: qHTS cell viability counter screen (AID 1963580); also: nearly all actives have a fitted effect of over 45% in size; also: potency is read from the fitted curve at half-maximal effect
In short: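 p53RE-bla HCT-116 cells were exposed 16 h at 37 C to compounds with rat liver microsomes (0.5 mg/mL) and NADPH (0.5 mg/mL). Viability was measured in the same wells as ATP content by CellTiter-Glo luminescence.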

[16] = p53 small molecule agonists, cell-based qHTS assay: qHTS cell viability counter screen (AID 1963581); also: nearly all actives have a fitted effect of over 45% in size; also: potency is read from the fitted curve at half-maximal effect
In short: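 Following 5 h attachment, HCT-116 p53RE-bla cells took up compound for 16 h at 37 C; the reporter was read with B/G FRET substrate (2 h RT), and viability then via CellTiter-Glo ATP luminescence.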

[17] = p53 small molecule agonists, cell-based qHTS assay (AID 1963582; active = well fitted activation curve with a large enough effect in the signal ratio in the repeat runs, not every such curve was filed as active; the % refers to the signal ratio)
In short: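 In this cell-based concentration-response screen, a p53 response element drives beta-lactamase; cells received DMSO-borne compounds after 5 h culture and were incubated a further 16 h before FRET substrate development.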

[18] = cAMP Responsive Elements (CRE) small molecule agonists, cell-based qHTS assay (AID 1963590)
In short: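 A CRE-responsive beta-lactamase reporter in HEK 293T cells was used. Treatment ran 3 h at 37 C; detection used LiveBLAzer B/G FRET substrate for 2 h at room temperature.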

[19] = cAMP Responsive Elements (CRE) small molecule antagonists, cell-based qHTS assay (AID 1963591; active = well fitted inhibition curve with a large enough effect in the signal ratio in the repeat runs, not every such curve was filed as active; the % refers to the signal ratio)
In short: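 HEK293T cells carrying a CRE-driven beta-lactamase reporter receive compound and NKH477 (0.25 uM final) for 3 h. Fluorescence from LiveBLAzer B/G FRET substrate is read after 2 h at room temperature.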

[20] = biological target: Beta-2 adrenergic receptor (Homo sapiens) (UniProt P07550); assay: Adrenergic beta2 receptor (ADRB2) small molecule agonists, cell-based qHTS assay (AID 1963593);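 also: CHO cells stably overexpressing human ADRB2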
In short: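 CHO cells stably over-expressing ADRB2 were plated overnight at 37C, then dosed with compounds plus a stimulation mix containing 100uM IBMX and 25uM Ro-20-1724 for 0.5hr at room temperature. cAMP was measured by HTRF competition, 1hr.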

Measured: Potency

COc1ccccc1NC(=O)c1cc2ccccc2cc1O
active: [2] 61.1 µM | [8] 21.1 µM | [12] 54.5 µM
not listed: [15] | [16] | [17] | [18] | [19] | [20]
inactive: all other assays above

Cc1c(Cl)cccc1[N+](=O)[O-]
not listed: [12]
inactive: all other assays above

NC(=O)c1ccncc1
not listed: [20]
inactive: all other assays above

CCCCCCCCCCCC(=O)Cl
not listed: [8] | [10] | [12] | [15] | [16] | [17] | [18]
inactive: all other assays above

COC(=O)CCCC(=O)O
not listed: [20]
inactive: all other assays above

CCN(CC)c1ccc(C(=C2C=CC(=[N+](CC)CC)C=C2)c2ccc(S(=O)(=O)O)cc2S(=O)(=O)[O-])cc1
active: [1] 24.3 µM | [15] 18.2 µM | [16] 9.13 µM
not listed: [9] | [12] | [13] | [14] | [20]
inactive: all other assays above

CC(C)C(=O)Nc1cccc(C(F)(F)F)c1
not listed: [11] | [19] | [20]
inactive: all other assays above

CN(C)CCN1CCN(c2cccc(Cl)c2)C1=O
active: [8] 1.83 µM | [13] 13.3 µM
not listed: [10] | [14] | [20]
inactive: all other assays above

COc1cc(-c2ccc(N=C=O)c(OC)c2)ccc1N=C=O
not listed: [11] | [12] | [14] | [20]
inactive: all other assays above

Nc1cc(S(=O)(=O)O)ccc1O
not listed: [13] | [18] | [20]
inactive: all other assays above

CCCCC/C=C\CCC=O
not listed: [19] | [20]
inactive: all other assays above

CCNC(=O)C1CC(C)CCC1C(C)C (stereo unspecified)
not listed: [19] | [20]
inactive: all other assays above

O=C(CCCCCCCCC#CI)Oc1ccccc1
not listed: [11] | [18]
inactive: all other assays above

Oc1ccc(C(O)CNCCCCCCNCC(O)c2ccc(O)c(O)c2)cc1O (stereo unspecified)
active: [3] 0.0756 µM
not listed: [14] | [18] | [20]
inactive: all other assays above

CC(C)(C)C(=O)C(=O)O
not listed: [10] | [20]
inactive: all other assays above

Cn1cccc1
not listed: [9] | [12] | [14] | [20]
inactive: all other assays above
